From PubChem
Only a selection was taken, and hits are over-represented in it overall.
IDE exosite inh = insulin-degrading enzyme (human) exo-site inhibition; P14735; purified IDE, FL-6b probe fluorescence polarization; stronger effect = lower value; z-score at 20 µM; 17,000 tested, 6.3% active;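 active means z-score of -3 or lower, meaning strong loss of probe binding signal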;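 further: His-tagged human IDE residues 42-1019 made in E. coli with 30 nM FL-6b probe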
* hit, by the source's call; ! = not confirmed by another sample.

SMILES	IDE exosite inh
O=C1CN(Cc2ccc(F)cc2)C[C@H]2[C@H](c3ccc(-c4ccccc4F)cc3)[C@@H](CO)N12	-1.2
O=C(C[C@H]1CC[C@H](NS(=O)(=O)c2ccccc2F)[C@H](CO)O1)NCCCN1CCOCC1	-0.11
O=C(Nc1ccccc1F)N1CCCCN2[C@H](CO)[C@@H](c3ccc(C#Cc4cccnc4)cc3)[C@@H]2C1	-1.8
CN(C)C(=O)c1ccc(-c2ccc([C@@H]3[C@@H](CO)N4C(=O)CN(C(=O)C5CCCC5)C[C@@H]34)cc2)cc1	0.64
CCCC#Cc1ccc([C@H]2[C@H]3CN(S(=O)(=O)CC)CCCCN3[C@H]2CO)cc1	2.3
COc1ccc2c3c([nH]c2c1)[C@@H](CO)N(Cc1ccccc1F)CC31CCN(C(=O)C2CC2)CC1	-3.6*
COc1ccc([C@@H]2C/C=C\C[C@@H](c3ccc(F)cc3)NC(=O)CCC(=O)N2)c(OC)c1	-0.64
O=C(c1ccc(F)cc1)N1CC(=O)N2[C@H](CO)[C@H](c3ccc(-c4cccnc4)cc3)[C@H]2C1	-0.33
O=C(NC1CCCCC1)N1CC(=O)N2[C@@H](CO)[C@H](c3ccc(/C=C/c4ccccc4)cc3)[C@@H]2C1	-7.4*
COCC(=O)N1CCCCN2[C@H](CO)[C@@H](c3ccc(C#Cc4cccnc4)cc3)[C@H]2C1	2.7
COc1cccc(C#Cc2ccc([C@@H]3[C@@H](C#N)N(C(=O)C4CCCCC4)[C@H]3CO)cc2)c1	2.4
O=C(c1cccc(F)c1)N1CC(=O)N2[C@H](CO)[C@@H](c3ccc(-c4cccnc4)cc3)[C@H]2C1	4.2
O=C(c1ccccn1)N1C[C@@H]2[C@H](c3ccccc31)[C@@H](CO)N2C(=O)C1CCCCC1	3
COc1ccc2c3c([nH]c2c1)[C@@H](CO)NCC31CCN(Cc2ccc(F)cc2)CC1	-0.47
Cc1ccccc1-c1ccc([C@@H]2[C@H]3CN(C(=O)c4ccncc4)CC(=O)N3[C@H]2CO)cc1	-14*
CN1C(=O)c2cc(NC(=O)Nc3ccc(Cl)cc3)ccc2OC[C@@H]2O[C@H](CC(=O)NCCN3CCCCC3)CC[C@H]21	-0.35
COc1ccc(-c2ccc([C@H]3[C@@H](C#N)N[C@@H]3CO)cc2)cc1	3.1
N#Cc1ccc(-c2ccc([C@@H]3[C@@H](CO)N4C(=O)CN(C(=O)Cc5ccccc5)C[C@H]34)cc2)cc1	3.3
COc1cccc(-c2ccc([C@H]3[C@H]4CN(C(=O)CN5CCOCC5)CC(=O)N4[C@H]3CO)cc2)c1	-3
COc1ccc(-c2ccc([C@H]3[C@H](CO)N4C(=O)CN(C(=O)c5ccccn5)C[C@@H]34)cc2)cc1	-0.092
CO[C@H]1CN(C)C(=O)c2cc(NC(=O)c3ccc(Oc4ccccc4)cc3)ccc2OC[C@H](C)NC[C@H]1C	-14*!
CCCNC(=O)N(C)C[C@H]1Oc2cc(C#C[C@H](C)O)ccc2S(=O)(=O)N([C@H](C)CO)C[C@H]1C	1.3
O=C(C1CCC1)N1CC(=O)N2[C@@H](CO)[C@H](c3ccc(C#Cc4cccc(F)c4)cc3)[C@@H]2C1	-3.4*
CCS(=O)(=O)N1CC(=O)N2[C@@H](CO)[C@H](c3ccc(C#CC4CCCCC4)cc3)[C@@H]2C1	-1.1
O=C(c1ccncc1)N1CC(=O)N2[C@H](CO)[C@H](c3ccc(/C=C/c4ccccc4)cc3)[C@@H]2C1	-9.5*
SMILES	IDE exosite inh
CC(C)CC#Cc1ccc([C@@H]2[C@@H](CO)N3CCCCN(C(=O)NC4CCCC4)C[C@@H]23)cc1	1.8
C[C@@H]1CN([C@@H](C)CO)C(=O)c2c(c3ccccc3n2C)-c2ccccc2CO[C@@H]1CN(C)C(=O)NC1CCCCC1	-0.51
COCCN(C[C@H]1[C@H](c2ccccc2)[C@@H](CO)N1C(C)=O)C(=O)c1ccncc1	4.9
O=C1CN(S(=O)(=O)c2ccccc2)C[C@H]2[C@@H](c3ccc(C4=CCCC4)cc3)[C@@H](CO)N12	5.4
O=C(NC1CCCCC1)N1C[C@@H]2N[C@H](C1)C2c1ccc(-c2ccc(F)cc2)cc1 (stereo not given in full)	2.2
O=C(CN1CCOCC1)N1CCCCN2[C@@H](CO)[C@@H](c3ccc(C#Cc4ccccc4F)cc3)[C@@H]2C1	-4.6*
N#C[C@@H]1[C@H](c2ccc(C#Cc3ccccc3F)cc2)[C@H](CO)N1C(=O)c1cccnc1	-1.7
O=C(CC1CC1)N1CC(=O)N2[C@@H](CO)[C@@H](c3ccc(-c4cccnc4)cc3)[C@@H]2C1	-1.4
CCNC(=O)C[C@H]1CC[C@H]2[C@@H](COC[C@@H](O)CN2C(=O)C2CCCC2)O1	0.3
CCC(=O)N1CC(=O)N2[C@H](CO)[C@@H](c3ccc(C#Cc4cccc(OC)c4)cc3)[C@@H]2C1	-5.2*
COc1ccc(-c2ccc([C@@H]3[C@@H](CO)N4C(=O)CN(C(=O)C5CCCC5)C[C@H]34)cc2)cc1	0.57
COc1ccc(-c2ccccc2[C@H]2[C@@H](C#N)N(C(=O)C3CCOCC3)[C@H]2CO)cc1	2
O=C(c1ccccc1)N1CC(=O)N2[C@H](CO)[C@@H](c3ccc(C#CC4CC4)cc3)[C@H]2C1	4.2
CN(C)C(=O)c1ccc(-c2ccc(C3[C@@H]4CN(C(=O)Cc5ccncc5)C[C@H]3N4)cc2)cc1 (stereo not given in full)	3.6
OC[C@@H]1[C@@H](c2ccc(-c3ccccc3)cc2)[C@@H]2CN(CCC(F)(F)F)CCCCN12	0.77
Cc1cccc(S(=O)(=O)N2CCCCN3[C@H](CO)[C@@H](c4ccc(C#CC(C)C)cc4)[C@@H]3C2)c1	1.9
CCCC#Cc1ccc([C@H]2[C@@H](CO)N3C(=O)CN(C(=O)NC4CCCC4)C[C@@H]23)cc1	0.095
CCC(=O)N1CCCCN2[C@@H](CO)[C@@H](c3ccc(C#Cc4cccnc4)cc3)[C@@H]2C1	-3.1*
COc1ccccc1S(=O)(=O)N1[C@@H]2CNC[C@H]1C2c1ccc(-c2ccncc2)cc1 (stereo not given in full)	0.19
O=C(NC1CCCC1)N1CCCCN2[C@H](CO)[C@@H](c3ccc(-c4cccnc4)cc3)[C@H]2C1	-0.77
O=C(c1cccnc1)N1CCCCN2[C@H](CO)[C@@H](c3ccc(C#Cc4cccnc4)cc3)[C@@H]2C1	-0.3
O=C(Cc1cccnc1)N1CC(=O)N2[C@H](CO)[C@@H](c3ccc(-c4cccc(F)c4)cc3)[C@H]2C1	2.1
O=C(C1CCC1)N1CC(=O)N2[C@H](CO)[C@@H](c3ccc(C#Cc4cccc(F)c4)cc3)[C@H]2C1	-6.9*
O=C(c1cccc(F)c1)N1CCCCN2[C@H](C1)[C@@H](c1ccc(-c3cccnc3)cc1)[C@@H]2CO	0.89
O=C(NC[C@@H]1[C@H](c2ccccc2)[C@@H](CO)N1CC1CCCC1)c1cccnc1	1.8
COCC(=O)N1[C@@H]2CN(C)c3ccccc3[C@@H]2[C@@H]1CO	1.9
Cc1cccc(-c2ccc([C@H]3[C@@H](CO)N4CCCCN(S(=O)(=O)c5ccccc5C)C[C@H]34)cc2)c1	-0.56
COc1ccc(NC(=O)N(C)C[C@H]2Oc3c(NS(=O)(=O)c4c(C)noc4C)cccc3C(=O)N([C@@H](C)CO)C[C@H]2C)cc1	-0.37
CS(=O)(=O)N1[C@H](CO)[C@@H](c2ccccc2-c2ccccc2F)[C@@H]1C#N	-0.25
CN(C)CC(=O)N1CC2(C1)[C@@H](c1ccccc1)[C@@H](CO)N2Cc1cc(F)ccc1F	-0.68
